# Screens as filed in PubChem.
# Hits are enriched below; roughly 18% of the tested compounds scored in any of these assays.
# DT40 TDP1 CPT – qHTS for Inhibitors of human tyrosyl-DNA phosphodiesterase 1 (TDP1): qHTS in cells in presence of CPT. hit rate 12% among 420,000. chicken DT40 Tdp1-/-;hTDP1 cells + 20 nM CPT, ATP luminescence, 48 h. AID 686979, 2013. Potency, µM (top dose mostly 46.2 µM), without a hit: top-dose activity change, negative = growth inhibition, hits mostly inhibitors; note: potency is the fitted concentration of half-maximal effect; % is set by controls: 0 for no effect and ±100 for the full control effect; nearly all actives have a fitted effect of over 55% in size
#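 Chicken DT40 Tdp1-/- cells stably complemented with human TDP1 were seeded at 400 cells/well in medium containing 20 nM camptothecin, exposed to pin-transferred compounds, and grown at 37 °C for at least 48 hr. Viability was read as ATP luminescence.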
# TGFb SMAD3 inh – qHTS for Inhibitors of TGF-b. HepG2 CAGA-GFP TGF-b/SMAD3 reporter, GFP fluorescence, 18 h; TGF-beta stimulated, 500 pg/mL final. Potency, µM (doses to about 46.1 µM), for the others: at the highest dose activity, negative = inhibition, hits mostly inhibitors. hit rate 1.2% among 410,000. AID 588855, 2011; note: potency is the fitted concentration of half-maximal effect; % is set by controls: 0 for no effect and ±100 for the full control effect; nearly all actives have a fitted effect of over 65% in size
#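 First, reporter cells (HEPG2 CAGA-GFP) rested 2 h at 37 degrees C. Next, compounds were pinned in and TGF-beta added to 500 pg/mL final. After 18 h, GFP was imaged per cell and summed per well.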
# HepG2 viability – qHTS for Inhibitors of TGF-b: Cytotox Counterscreen; hit rate 0.76% among 410,000; HepG2 CAGA-GFP viability, ATP luminescence, 18 h; AID 588856, 2011; Potency, µM (highest dose often 46.1 µM), for the others: at the top dose activity change, negative = cytotoxicity, most hits filed as cytotoxic; note: potency is the fitted concentration of half-maximal effect
#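 HepG2 CAGA-GFP cells (1000/well, DMEM with 1% FBS) received compound, then TGF-beta at 500 pg/mL final, and were incubated 18 hours at 37 degrees C. Viability was read by CellTiter-Glo luminescence. Media-only wells were set as complete cell-killing and DMSO as no toxicity.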
# TDP1 inh – qHTS Assay for Inhibitors of Tyrosyl-DNA Phosphodiesterase (TDP1); Tyrosyl-DNA phosphodiesterase 1 (Homo sapiens), Q9NUW8; recombinant TDP1, AlphaScreen DNA substrate cleavage; Potency, µM (highest dose often 130 µM), for inactives: top-dose activity change, negative = inhibition, usual class: inhibitors; hit rate 0.28% among 350,000; AID 485290, 2010; note: potency is the fitted concentration of half-maximal effect; % is set by controls: 0 for no effect and ±100 for the full control effect; nearly all actives have a fitted effect of over 40% in size
# Target sequence (Q9NUW8 whole entry, looked up): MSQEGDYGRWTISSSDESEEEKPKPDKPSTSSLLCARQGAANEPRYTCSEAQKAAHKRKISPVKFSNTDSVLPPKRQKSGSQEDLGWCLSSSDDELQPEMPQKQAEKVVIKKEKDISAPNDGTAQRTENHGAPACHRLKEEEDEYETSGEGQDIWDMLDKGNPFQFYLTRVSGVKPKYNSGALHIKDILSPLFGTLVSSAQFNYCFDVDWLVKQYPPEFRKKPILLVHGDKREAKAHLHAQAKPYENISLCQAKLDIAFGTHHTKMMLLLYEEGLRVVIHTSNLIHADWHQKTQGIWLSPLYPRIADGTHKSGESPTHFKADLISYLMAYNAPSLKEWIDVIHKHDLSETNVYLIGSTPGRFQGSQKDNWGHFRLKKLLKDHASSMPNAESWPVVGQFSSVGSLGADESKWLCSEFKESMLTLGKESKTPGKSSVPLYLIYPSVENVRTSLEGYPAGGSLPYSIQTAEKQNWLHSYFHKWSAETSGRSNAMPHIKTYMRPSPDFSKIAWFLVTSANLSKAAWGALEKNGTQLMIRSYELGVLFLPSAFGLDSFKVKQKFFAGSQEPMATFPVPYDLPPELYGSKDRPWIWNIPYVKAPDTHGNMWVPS
#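 Signal: AlphaScreen proximity between streptavidin donor and anti-FITC acceptor beads on intact substrate. Reaction: Tdp1 1 nM, substrate 15 nM final, 5 min RT after 15 min compound preincubation.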
# IL1B secr inh – qHTS for Inhibitors of Inflammasome Signaling: IL-1-beta AlphaLISA Primary Screen | THP-1 LPS/ATP IL-1B secretion, AlphaLISA, 16 h; stronger effect = lower value | AID 743279, 2014 | activity change, % at 57.5 µM | hit rate 4.7% among 360,000; in the data active = activity change below about -50%; inconclusive = mostly about -30% to -49%; note: % is set by controls: 0 for no effect and ±100 for the full control effect
#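 Secreted IL-1B measured by AlphaLISA bead assay after 16 h compound exposure of THP-1 cells; compounds (final up to 57.5 uM) added 1 h before LPS (250 ng/mL) and ATP (1.25 mM) stimulation; lower signal means less secretion.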
# DT40 TDP1 no CPT – qHTS for Inhibitors of human tyrosyl-DNA phosphodiesterase 1 (TDP1): qHTS in cells in absence of CPT | AID 686978, 2013 | DT40 Tdp1-/- hTDP1 cells, no CPT, ATP luminescence, 48 h | Potency, µM (series often up to 46.2 µM), without a hit: top-dose activity change, negative = growth inhibition, most hits filed as inhibitors | hit rate 15% among 420,000; note: potency is the fitted concentration of half-maximal effect; % is set by controls: 0 for no effect and ±100 for the full control effect; nearly all actives have a fitted effect of over 55% in size
#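 Growth kinetics read by CellTiter-Glo luminescence after ≥48 hr at 37 °C. Cells: DT40 Tdp1-/- stably carrying human TDP1, 400 per well, compound exposure in the absence of CPT (DMSO vehicle).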
# The depositor's hits bear a star; ? = inconclusive; · = no result given; [ ] = another dose, or the depositor's remark. Unless noted, calls come from the whole dose curve; as a rule, active = well fitted curve in the direction sought with a large enough effect; inconclusive = small, poorly fitted or top-dose-only effect, or another doubt; inactive = no such curve, though single readings can be large; an effect the other way counts as inactive or inconclusive.
SMILES,DT40 TDP1 CPT,TGFb SMAD3 inh,HepG2 viability,TDP1 inh,IL1B secr inh,DT40 TDP1 no CPT
Cc1ccccc1C1CC(c2ccc(Br)cc2)Nc2nc(N)nn21 (stereo not given),-21.9%,-5.7%,-24.9%,2.6%,?,-27.8%
COc1ccc(C2CC(c3cccc(F)c3)=NN2c2ccc(S(N)(=O)=O)cc2)cc1 (stereo not given),?,11.2µM*,-98.2%,-7.4%[56.1 µM],-18.6,?
CCOP(=O)(OCC)C(NC(C)=O)C(=O)c1ccccc1 (stereo not given),-4.8%,-11.1%,3.6%,5.0%,-22.2,3.66µM*
O=C1C(=Cc2ccc(Cl)cc2)Cc2ccccc21,-4.4%,·,·,·,16.8,-10.9%
Oc1ccc(/C=N/Nc2ccnc3cc(Cl)ccc23)c(O)c1O,?,0.0%,-1.0%,12.3%,11.3,?
Cc1ccc(CC(=O)N2CCN(c3cccc(C(F)(F)F)c3)CC2)cc1,23.1µM*,-25.0%,2.8%,0.0%,-4.8,18.4µM*
COc1ccc(CC2(CO)CCN(C(C)Cc3ccc(Cl)cc3)CC2)cc1 (stereo not given),?,?,-49.8%,·,-67.0*,?
CCOC(=O)C1CCCN(C/C=C/c2ccccc2)C1 (stereo not given),23.1%,3.1%,1.6%,·,-2.6,17.5%
C[C@@H]1CN([C@@H](C)CO)C(=O)c2cc(NC(=O)Nc3ccc(F)cc3)ccc2O[C@@H]1CN(C)Cc1ccc(Oc2ccccc2)cc1,?,?,15.8µM*,5.7%,0.0,20.6µM*
CCCCNC(=S)N1CCn2cccc2C1c1ccccc1 (stereo not given),?,-10.3%,-18.5%,6.9%,1.6,?
COc1cc(C(=O)N2CCC2(C)C(=O)NC(C)C)cc(OC)c1OC (stereo not given),0.8%,9.2%,-2.0%,·,5.2,3.2%
O=C[C@@H]1CCCN1C(=O)[C@@H]1CCCN1C(=O)OCc1ccccc1,·,·,·,3.7%,·,·
Cc1ccc(C)c(Oc2coc3cc(OC(=O)c4cccs4)ccc3c2=O)c1,29.1µM*,11.5%,23.6%,·,29.5,?
c1cnc2c(OCc3nc4ccccc4[nH]3)cccc2c1,-14.9%,14.2%,-30.1%,7.2%,-5.9,-8.3%
Cc1cccc(CNc2ncnc3ccc(-c4ccoc4)cc23)c1,20.6µM*,?,-33.1%,4.3%,·,13µM*
O=C(Nc1nc2ccccc2[nH]1)C1CCC1,?,-6.6%,-27.7%,1.8%,-16.4,23.1µM*
Cc1ccc(-c2noc(CSc3nnc(C)n3-c3ccc(C)c(C)c3)n2)cc1,?,?,-53.4%,6.1%,·,?
CC(Sc1nnc(C(C)Oc2ccc(F)cc2)o1)C(=O)NCc1ccc2c(c1)OCO2 (stereo not given),-13.1%,0.2%,3.4%,·,-3.9,-18.1%
COc1ccc(OC)c(CCNC(=O)c2cc3c(-c4ccccc4F)nn(C)c3s2)c1,11.6µM*,?,-41.3%,11.5%,·,8.2µM*
Cc1cc(C)cc(Cn2ncc(Cl)c(Cl)c2=O)c1,8.2µM*,?,-65.1%,2.7%,-119.7*,11.6µM*
O=C(NC1CCCCC1)c1nn2c(C(F)(F)F)cc(-c3ccco3)nc2c1Br,-2.2%,22.6%,-9.1%,0.0%,0.1,-18.6%
CCOc1cc(S(=O)(=O)NC2CC2)c(OCC)cc1-n1cnnn1,6.4%,-2.3%,-6.8%,5.6%,2.1,-9.1%
Nc1nc2ccccc2n1/N=C/c1ccc(Br)cc1,?,0.0%,-25.6%,4.1%,11.3,16.4µM*
CCCCC/C=C\C/C=C\C/C=C\C/C=C\CCCC(=O)C(F)(F)F,·,·,·,-1.0%,·,·
O=C(CCC1N=C2c3ccccc3N=C(SCc3ccc(Cl)cc3)N2C1=O)NCCc1ccccc1 (stereo not given),18.4µM*,?,-38.3%,5.9%,·,?
